Source: publication PMC5540273 (PLoS ONE, 2017)

What was measured:
Settings in all cases: concentration: 1 μM, replicates: in singlicate; n = 1
PIM1 = tested on: PIM1
PIM2 = tested on: PIM2
PIM3 = tested on: PIM3
PIP5K1A = tested on: PIP5K1A
PIP5K1C = tested on: PIP5K1C
PIP5K2B = tested on: PIP5K2B
PIP5K2C = tested on: T1, PIP5K2C
T1 construct: gene PIP4K2C

PKAC-alpha = tested on: T2, PKAC-alpha
T2 construct: gene PRKACA

PKAC-beta = tested on: T3, PKAC-beta
T3 construct: gene PRKACB

PKMYT1 = tested on: PKMYT1
PKN1 = tested on: PKN1
PKN2 = tested on: PKN2
PLK1 = tested on: PLK1
PLK2 = tested on: PLK2
PLK3 = tested on: PLK3
PLK4 = tested on: PLK4
PRKCD = tested on: PRKCD
PRKCE = tested on: PRKCE
PRKCH = tested on: PRKCH
PRKCI = tested on: PRKCI
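Also: KINOMEscan kinase panel screen.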

| SMILES | %Inh (PIM1) [%] | %Inh (PIM2) [%] | %Inh (PIM3) [%] | %Inh (PIP5K1A) [%] | %Inh (PIP5K1C) [%] | %Inh (PIP5K2B) [%] | %Inh (PIP5K2C) [%] | %Inh (PKAC-alpha) [%] | %Inh (PKAC-beta) [%] | %Inh (PKMYT1) [%] | %Inh (PKN1) [%] | %Inh (PKN2) [%] | %Inh (PLK1) [%] | %Inh (PLK2) [%] | %Inh (PLK3) [%] | %Inh (PLK4) [%] | %Inh (PRKCD) [%] | %Inh (PRKCE) [%] | %Inh (PRKCH) [%] | %Inh (PRKCI) [%] |
| --- | --- | --- | --- | --- | --- | --- | --- | --- | --- | --- | --- | --- | --- | --- | --- | --- | --- | --- | --- | --- |
| Fc1cccc(COc2nnc(-c3ccc4c(c3)CCO4)o2)c1 | 11 | 8 | 0 | 31 | 6 | 29 | 10 | 0 | 0 | 11 | 0 | 0 | 0 | 9 | 11 | 12 | 12 | 0 | 0 | 0 |
| COC(=O)c1c(-c2ccccc2)c2cc(OC)ccc2c(=O)n1Cc1ccccc1 | 18 | 2 | 20 | 16 | 14 | 38 | 0 | 21 | 0 | 2 | 4 | 0 | 0 | 25 | 20 | 19 | 19 | 12 | 9 | 0 |
| COc1ccccc1-c1ccc2c(NC(=O)C3CC3)n[nH]c2n1 [SB-711239] | 13 | 0 | 0 | 41 | 53 | 30 | 19 | 6 | 2 | 0 | 12 | 2 | 10 | 0 | 0 | 0 | 0 | 3 | 27 | 0 |
| Cc1ccc(NC(=O)Nc2cccc(Cl)c2)cc1-c1ccc(C(=O)Nc2ccncc2)cc1 [GSK1398468] | 15 | 0 | 0 | 0 | 33 | 0 | 28 | 0 | 4 | 0 | 0 | 0 | 0 | 0 | 1 | 0 | 0 | 12 | 5 | 0 |
| Cc1cc(N2Cc3ccccc3C2)nc(Nc2ccc(S(=O)(=O)N3CCOCC3)cc2)n1.Cl [GSK1669917] | 14 | 0 | 0 | 0 | 75 | 10 | 0 | 0 | 0 | 21 | 0 | 0 | 0 | 8 | 0 | 0 | 0 | 3 | 10 | 17 |
| Fc1cc(Cl)ccc1Nc1ccnc2cc(-c3ccc(CN4CCCCC4)o3)ccc12 [GW560116] | 13 | 0 | 0 | 0 | 57 | 5 | 71 | 100 | 0 | 0 | 0 | 0 | 0 | 0 | 0 | 51 | 0 | 5 | 0 | 0 |
| O=C(Nc1ccc2c(c1)OCO2)NC1CCN(c2ccnc(Nc3ccc(F)cc3)n2)C1 (centres unmarked) [GSK1379724] | 0 | 0 | 0 | 34 | 32 | 13 | 23 | 0 | 0 | 15 | 4 | 0 | 0 | 0 | 0 | 0 | 0 | 7 | 0 | 0 |
| O=C1NC(=O)C(N2CCc3ccccc32)=C1c1ccccc1Cl [SB-373598] | 0 | 9 | 7 | 0 | 29 | 35 | 1 | 22 | 39 | 11 | 0 | 13 | 14 | 0 | 0 | 12 | 19 | 3 | 30 | 0 |
| Cc1nnc(-c2ccc3occ(-c4ccc(S(C)=O)cc4)c3c2)[nH]1 (centres unmarked) | 32 | 58 | 35 | 0 | 63 | 35 | 61 | 9 | 0 | 21 | 0 | 0 | 0 | 14 | 7 | 11 | 13 | 7 | 0 | 0 |
| Cn1cncc1-c1ccc2ncnc(Nc3ccc(OCc4ccccc4)cc3)c2c1 [GW320571] | 0 | 2 | 0 | 0 | 16 | 17 | 76 | 0 | 8 | 8 | 1 | 0 | 9 | 0 | 0 | 0 | 0 | 14 | 14 | 32 |
